High-throughput results (PubChem BioAssay)
DT40 TDP1 CPT: growth inhibition of DT40 Tdp1-/-;hTDP1 cells with camptothecin (screen for TDP1 inhibitors); chicken DT40 Tdp1-/-;hTDP1 cells + 20 nM CPT, ATP luminescence, 48 h; AID 686979; 12% of 420,000 active; Potency, µM (series often up to 46.2 µM), without a hit: top-dose activity change, negative = growth inhibition, actives largely listed as inhibitors; further: on the % scale 0 is the no-effect control and ±100 the full control effect; nearly all actives have a fitted effect of over 55% in size
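Chicken DT40 Tdp1-/- cells stably complemented with human TDP1 were seeded at 400 cells/well in medium containing 20 nM camptothecin, exposed to pin-transferred compounds, and grown at 37 °C for at least 48 hr. Viability was read as ATP luminescence.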
S2 tox: reduces viability in counter-screen for ATXN expression inhibitors; Potency, µM (titrated, usually from 56.7 µM), most hits filed as cytotoxic; S2 cells (HEK-293 line with an ATXN2-luciferase reporter) viability, CellTiter-Fluor protease fluorescence, 24 h; AID 651635; 0.49% of 400,000 active; further: nearly all actives have a fitted effect of over 40% in size
ATXN2 expr inh: ATXN2 expression inhibition | HEK-293 ATXN2-luciferase reporter, luminescence, 24 h | Potency, µM (highest dose often 57 µM), without a hit: top-dose activity change, negative = inhibition, hits mostly inhibitors | 0.72% of 360,000 active | AID 1745845; further: on the % scale 0 is the no-effect control and ±100 the full control effect; nearly all actives have a fitted effect of over 55% in size
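qHTS (up to 57 uM final) was run with 24 h compound exposure of reporter cells at 37 °C. Each well was multiplexed: SteadyGlo luminescence measured ATXN2-luciferase expression after a fluorogenic Gly-Phe-AFC viability readout (25 uM final).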
HepG2 viability: kills HepG2 cells in TGF-b inhibitor counter-screen; HepG2 CAGA-GFP viability, ATP luminescence, 18 h; Potency, µM (titrated, usually from 46.1 µM), for the others: top-dose activity change, negative = cytotoxicity, most hits filed as cytotoxic; 0.76% of 410,000 active
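CellTiter-Glo luminescence gave cytotoxicity after 18 hours at 37 degrees C. The cells were HepG2 CAGA-GFP in 1% FBS DMEM, stimulated with 500 pg/mL TGF-beta after compound addition. %Activity was normalised to no-cell wells (complete cell-killing) and DMSO (no toxicity), and curves were fitted and classified.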
TDP1 cell noCPT: qHTS for Inhibitors of human tyrosyl-DNA phosphodiesterase 1 (TDP1): qHTS in cells in absence of CPT; AID 686978, 2013; Potency, µM (doses to about 46.2 µM), without a hit: at the top dose activity change, negative = growth inhibition, hits mostly inhibitors; 15% of 420,000 active; DT40 Tdp1-/- hTDP1 cells, no CPT, ATP luminescence, 48 h; further: on the % scale 0 is the no-effect control and ±100 the full control effect; nearly all actives have a fitted effect of over 55% in size
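Camptothecin absent (DMSO only). Human TDP1-complemented DT40 knockout cells, 400 cells/well, 37 °C for minimum 48 hr; ATP measured via CellTiter-Glo, 30 min dark incubation, luminescence.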
TGFb inhibitor: inhibitors of TGF-b signaling; 1.2% of 410,000 active; HepG2 CAGA-GFP TGF-b/SMAD3 reporter, GFP fluorescence, 18 h; TGF-beta stimulated, 500 pg/mL final; AID 588855; Potency, µM (titrated, usually from 46.1 µM), without a hit: at the top dose activity, negative = inhibition, actives largely listed as inhibitors; further: on the % scale 0 is the no-effect control and ±100 the full control effect; nearly all actives have a fitted effect of over 65% in size
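Read-out: total well GFP (ex488/em500-530) summed from mean per-cell fluorescence. Cells: HEPG2 CAGA-GFP, 1% FBS DMEM, 18 h at 37 degrees C with 500 pg/mL final TGF-beta. Unstimulated wells served as the full-inhibition control; stimulated DMSO wells = 0%.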
* hit, by the source's call; i = inactive; u = inconclusive; x = no result given; [ ] = dose if it differs, or a comment. Shown are actives, neighbours in structure and some others; about 17% of the full set was active somewhere. The call rests on the fitted dose curve; in most records, active means well fitted curve in the direction sought with a large enough effect; inconclusive means small, poorly fitted or top-dose-only effect, or another doubt; inactive means no such curve, though single readings can be large; an effect the other way counts as inactive or inconclusive. Potency means the concentration at half of the fitted maximal effect.

SMILES | DT40 TDP1 CPT | S2 tox | ATXN2 expr inh | HepG2 viability | TDP1 cell noCPT | TGFb inhibitor
C=CCN(CC=C)Cc1c[nH]c2ccccc12 | 12µM* | i | -1% | 1% | u | 0%
COc1ccc(NC(=O)N2CC[C@@]3(CCCN(C(=O)Oc4ccccc4)C3)C2)cc1 | 8% | x | x | x | -2% | x
CCOc1cc2c(cc1OCC)-n1cccc1C(c1ccc(OC)cc1)NC2 (configuration not stated) | u | i | -13% | -14% | 18µM* | 0%
OCc1cnc[nH]1 | 4% | i | -8% | -10% | -3% | 4%
Cn1c(O)c(C=Nc2ccc(F)cc2)c(=O)[nH]c1=O | -3% | i | x | -4% | -21% | -4%
COc1ccc(NP(=O)(Oc2ccccc2OC)Oc2ccccc2OC)cc1 | u | i | x | 0% | 16µM* | -5%
CC1(C)C(C(=O)N2CCN(c3ccc(Cl)cc3)CC2)C1(C)C | u | i | u | -23% | 18µM* | -17%
CC1CCCC(NC(=O)CNC(=S)N2CC3CC(C2)c2cccc(=O)n2C3)C1C (configuration not stated) | -4% | i | 3% | 4% | 20% | 17%
C[C@H]1CCC[C@@H](O)CCC/C=C/c2cc(O)cc(O)c2C(=O)O1 | u | u | 14µM* | -57% | 21µM* | u
CC(C)(C)n1ncc2c(=O)n(Cc3cccc(Cn4cnc5c(cnn5C(C)(C)C)c4=O)c3F)cnc21 | x | i | -2% | -30% | x | u
O=C1OC(c2ccc(O)c(S(=O)(=O)O)c2)(c2ccc(O)c(S(=O)(=O)O)c2)c2c(Br)c(Br)c(Br)c(Br)c21 | 8% | i | -7% | x | 6% | x
COc1cc(O)c(C(=O)O)c(-c2cc(O)c(O)cc2C)c1 | 4.6µM* | i | -8% | -5% | 16µM* | 1%
Cc1cc(O)c2c3c(c(=O)oc2c1)CCC(C)C3 (configuration not stated) | 15µM* | i | -20% | -28% | 12µM* | u
Oc1ccc(O)c2c1C1(Cl)C(Cl)=C(Cl)C2(Cl)C1(Cl)Cl | 23µM* | u | u | i | 16µM* | u
COC(=O)C1=C(c2ccc(OC)c(OC)c2)C[C@@H]2CC[C@H]1N2C(=O)N1CCC(O)CC1 | -10% | i | 3% | 0% | -14% | u
COC1/C=C/C=C(\C)Cc2cc(O)c(Cl)c(c2)N(C)C(=O)CC(OC(=O)C(C)C)C2(C)OC2C(C)C2CC1(O)NC(=O)O2 (configuration not stated) | 0.016µM* | u | u | -5% | 0.15µM* | u
Cc1ccc(-n2cc(CNC(C)Cc3cnccn3)c(-c3cccc(C)c3)n2)cc1 (configuration not stated) | 13µM* | u | -8% | -33% | 12µM* | u
COc1ccc(-n2ncc(C(=O)N3CCN(c4cc(C)ccc4C)CC3)c2C2CCN(C(=O)OC(C)(C)C)CC2)cc1 | 21µM* | x | x | -16% | 15µM* | 0%
COc1ccc(C(=O)CN2CCCCC2)cc1 | -10% | i | -3%[11.3 µM] | -44% | -1% | -1%
COc1cccc(-n2c(/C=C\c3ccc(Cl)cc3)nc3ccccc3c2=O)c1 | u | x | x | -11% | 18µM* | -13%
COc1ccc(C(=O)C2CCCN(Cc3ccc(C)s3)C2)c(OC)c1 (configuration not stated) | u | i | -2% | -3% | 21µM* | -23%
CN1CCCC2(CCN(C(=O)c3ccncc3)CC2)C1 | -2% | x | x | x | 4% | x
CN1CCCC2(CCN(C(=O)Oc3ccccc3)CC2)C1 | 14% | x | x | x | -5% | x
Nc1c(Cl)c(Cl)c(Cl)c(Cl)c1Cl | -1%[92.5 µM] | i | -8%[116 µM] | x | -5%[92.5 µM] | x
Cn1c(O)c(/C=C2/C=CC=N2)c(=O)[nH]c1=O | 16µM* | i | 6% | -5% | 16µM* | 2%
SMILES | DT40 TDP1 CPT | S2 tox | ATXN2 expr inh | HepG2 viability | TDP1 cell noCPT | TGFb inhibitor
CC1=CC2OC3CC4OC(=O)C=CC=CC(C(C)O)OCC(O)C5(C)OC5C(=O)OCC2(CC1O)C4(C)C31CO1 (configuration not stated) | 0.092µM* | u | 0.11µM* | -7% | 0.15µM* | 0.16µM*
COC(=O)c1cccc(NC(=O)N2C[C@H]3C[C@@H](C2)c2cccc(=O)n2C3)c1 | -12% | i | 7% | 2% | 7% | 11%
Cc1ccc(-n2c(O)c(/C=N/N3CCCCC3c3cccnc3)c(=O)[nH]c2=S)cc1 (configuration not stated) | -5% | i | 9% | 2% | 23% | -10%
Cc1ccc(NC(=O)Cn2c(=O)oc3ccccc32)cc1C | 2% | u | -3% | 9% | -2% | 14%
CCOc1cc(-c2ccc(N)c(OCC)c2)ccc1N | 12µM* | i | 0% | 7% | u | 22%
Cc1ccccc1[N+](=O)[O-] | -4% | i | -11% | -10% | 10% | 2%
Cc1ccccc1-n1c(/C=C/c2c(C)[nH]c3ccccc23)nc2ccccc2c1=O | 2.1µM* | x | x | -24% | 1.8µM* | u
Cc1occc1C(=O)Nc1cccc(-c2nc(CNC(=O)c3cccc(C#CC(C)(C)O)c3)c(C)o2)c1 | -4%[9.04 µM] | 32µM* | x | x | 21µM* | x
O=P(Oc1ccc(-c2ccccc2)cc1)(N1CC1)N1CC1 | 2.1µM* | i | 16% | -11% | 9.2µM* | -37%
O=NN(CCCl)C(=O)NCCCl | u | i | 1% | -2% | u | 2%
O=C(CCCc1ccc(N(CCCl)CCCl)cc1)NCc1ccccc1 | 0.73µM* | i | x | -18% | 0.73µM* | -10%
CN1CCCC2c3ccccc3CCC21 (configuration not stated) | -9% | i | x | 19% | u | 10%
